Source: PubChem BioAssay
Potency and affinity values are given separately. Activity calls are given as the source filed them.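 Rule for the calls, unless noted: active = primary screen activator hit with a dose response curve and TRPC4 channel activation at any tested dose; inactive = no activation, no dose response, or not a primary hit.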

These compounds were tested against Short transient receptor potential channel 4 (Mus musculus) (UniProt Q9QUQ5) (assay: mouse TRPC4 channel activators, dose response, cell-based, HEK293 TRPC4/mu-opioid, Fluo-4 calcium (AID 434937)). Details: HEK293 TRPC4 cells, Fluo-4 calcium fluorescence ratio; series mostly up to 20 µM.
Chain of Short transient receptor potential channel 4 (Mus musculus) (Q9QUQ5 whole entry, looked up): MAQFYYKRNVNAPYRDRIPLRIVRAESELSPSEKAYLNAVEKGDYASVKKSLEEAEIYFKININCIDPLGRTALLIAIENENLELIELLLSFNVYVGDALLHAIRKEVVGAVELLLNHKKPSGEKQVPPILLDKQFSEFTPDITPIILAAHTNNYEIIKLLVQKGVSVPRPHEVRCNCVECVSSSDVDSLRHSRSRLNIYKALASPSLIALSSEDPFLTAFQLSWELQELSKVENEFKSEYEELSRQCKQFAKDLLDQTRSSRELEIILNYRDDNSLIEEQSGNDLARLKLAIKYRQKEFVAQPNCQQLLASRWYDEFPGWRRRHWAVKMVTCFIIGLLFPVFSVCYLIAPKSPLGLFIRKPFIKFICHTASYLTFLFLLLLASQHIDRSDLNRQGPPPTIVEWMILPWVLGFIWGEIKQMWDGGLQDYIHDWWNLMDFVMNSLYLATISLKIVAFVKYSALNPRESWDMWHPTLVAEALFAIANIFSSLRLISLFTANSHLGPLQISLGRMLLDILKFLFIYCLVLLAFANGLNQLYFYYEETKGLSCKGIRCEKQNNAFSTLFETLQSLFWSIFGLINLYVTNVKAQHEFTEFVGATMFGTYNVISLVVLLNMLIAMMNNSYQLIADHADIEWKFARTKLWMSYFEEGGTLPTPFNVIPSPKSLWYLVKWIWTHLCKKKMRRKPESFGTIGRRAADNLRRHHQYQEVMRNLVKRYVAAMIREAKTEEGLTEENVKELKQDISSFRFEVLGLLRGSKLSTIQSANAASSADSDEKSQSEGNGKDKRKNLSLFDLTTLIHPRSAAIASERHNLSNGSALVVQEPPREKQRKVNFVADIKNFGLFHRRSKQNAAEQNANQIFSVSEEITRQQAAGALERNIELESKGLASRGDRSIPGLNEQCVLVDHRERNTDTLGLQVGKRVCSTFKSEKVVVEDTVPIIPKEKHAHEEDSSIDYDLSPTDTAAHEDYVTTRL

outcome, inactive:
COc1cc(C(F)(F)F)nc2c(Br)c(C(C)(C)C)nn12
COc1ccccc1N(C(=O)c1snc(C(N)=O)c1N)C(C(=O)NC1CCCC1)c1ccc2ncccc2c1 (stereo not given)
CCc1c(C(=O)N2CCCN(C)CC2)csc1C
O=c1c2ccccc2nc(SCc2ccc([N+](=O)[O-])cc2)n1CCCO
CN1/C(=C\C(=O)C[n+]2ccc3ccccc3c2)C(C)(C)c2ccccc21
CN(C)CCCN(C(=O)c1ccc(S(=O)(=O)N2CCCC2)cc1)c1nc2c(F)cc(F)cc2s1
O=[N+]([O-])c1cccc(N(CC(O)CN2CCCC2)S(=O)(=O)c2ccccc2)c1 (stereo not given)
Cc1cc(Nc2cccc(O)c2)c2ccccc2n1
COc1ccc(CN2CCN(Cc3ccc(C(F)(F)F)cc3)CC2)c(OC)c1
O=[N+]([O-])c1ccc(O)c(C2=NNC(c3ccccc3F)C2)c1 (stereo not given)
Cn1c(-c2ccccc2)cnc1NCc1ccc(F)cc1
COc1nc(N=C(N)N)nc2ccc(C)cc12
CN(CC(=O)NC1CCCc2ccccc21)C1CCCCC1 (stereo not given)
O=C(CSc1nnc(-c2ccc(Cl)cc2Cl)n1C1CCCCC1)N1CCCC1
Cc1ccc(Nc2cc(C)nc3c(C)cccc23)cc1
COc1cc(OC)c(C2N(C)c3ccccc3N2C)cc1OC
O=[N+]([O-])c1cccc(-c2nnc(C3CC3)o2)c1
O=C(NCCN1CCOCC1)c1cc2sccc2n1Cc1ccc(F)cc1
CN(C)CCCNc1c2ccccc2nc2ccccc12
COc1ccccc1Nc1nc(NCC2CCCO2)c2ccccc2n1 (stereo not given)
CC12CCC(C/C1=N/OC(=O)c1cccc([N+](=O)[O-])c1)C2(C)C (stereo not given)
CCN(CC)CCN(C(=O)c1ccccc1OC)c1nc2ccc(F)cc2s1
CCOc1ccccc1N(C(=O)c1snc(C(N)=O)c1N)C(C(=O)NCc1ccccc1)c1ccc(O)cc1 (stereo not given)
Cc1cc([N+](=O)[O-])ccc1NCc1ccccc1
Cn1c(-c2ccc(F)cc2)cnc1NCc1ccc(F)cc1F
Nc1cc(N2CCCCC2)c([N+](=O)[O-])cc1Cl
CN(C)C(CNC(=O)c1cccc(C(F)(F)F)c1)c1ccco1 (stereo not given)
COc1ccc(CN2CCN(C(=O)c3ccc(F)cc3)CC2)c(OC)c1
COCCn1c(SCc2ccccc2F)nc2ccccc2c1=O
COc1ccccc1C(=O)Nc1ccc2c(c1)CCCN2C(=O)c1cccs1
CCCCn1c(NCc2ccc(N(C)C)cc2)nc2ccccc21
COc1ccc([N+](=O)[O-])cc1NCc1ccco1
Cc1cc(C)c2nc(C)cc(N/N=C/c3ccc(O)cc3)c2c1
Cc1nn(C(=O)CNS(=O)(=O)c2ccccc2)c(C)c1Sc1ccc(Cl)cc1
Cc1n[nH]c(C)c1CCCCOc1ccccc1F
COC(=O)C1=C(C)N(Cc2ccccc2)C(=S)N[C@H]1c1ccccc1
CC1(c2ccccc2)CC(C)(C)N(C(=O)C2CCCO2)c2ccccc21 (stereo not given)
CC(OC(=O)CNC(=O)c1ccccc1F)C(=O)Nc1nc(-c2ccccc2)cs1 (stereo not given)
CC(OCC(O)CN(C)CCOc1ccccc1)c1ccc(Cl)cc1 (stereo not given)
Cc1cc(-c2sccc2C)nc(-n2cccc2)n1

The compounds below were run against Short transient receptor potential channel 4 (Mus musculus) (UniProt Q9QUQ5) (assay: TRPC4 positive allosteric modulators, dose response, cell-based, HEK293 TRPC4/mu-opioid, Fluo-4 calcium, EC20 DAMGO (AID 434941;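 active = earlier screen potentiator hit that boosts the TRPC4 ion channel at some dose, with a dose response; inactive = no potentiation, no dose response, or not a prior hit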;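 note: calcium entry triggered by an EC20 dose of DAMGO at the co-expressed mu-opioid receptor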)). Details: HEK293 TRPC4/mu-opioid cells, Fluo-4 calcium fluorescence; series mostly up to 20 µM.

outcome, inactive:
COc1cc(C(F)(F)F)nc2c(Br)c(C(C)(C)C)nn12
COc1ccccc1N(C(=O)c1snc(C(N)=O)c1N)C(C(=O)NC1CCCC1)c1ccc2ncccc2c1 (stereo not given)
CCc1c(C(=O)N2CCCN(C)CC2)csc1C
O=c1c2ccccc2nc(SCc2ccc([N+](=O)[O-])cc2)n1CCCO
CN1/C(=C\C(=O)C[n+]2ccc3ccccc3c2)C(C)(C)c2ccccc21
CN(C)CCCN(C(=O)c1ccc(S(=O)(=O)N2CCCC2)cc1)c1nc2c(F)cc(F)cc2s1
O=[N+]([O-])c1cccc(N(CC(O)CN2CCCC2)S(=O)(=O)c2ccccc2)c1 (stereo not given)
Cc1cc(Nc2cccc(O)c2)c2ccccc2n1
COc1ccc(CN2CCN(Cc3ccc(C(F)(F)F)cc3)CC2)c(OC)c1
O=[N+]([O-])c1ccc(O)c(C2=NNC(c3ccccc3F)C2)c1 (stereo not given)
Cn1c(-c2ccccc2)cnc1NCc1ccc(F)cc1
COc1nc(N=C(N)N)nc2ccc(C)cc12
CN(CC(=O)NC1CCCc2ccccc21)C1CCCCC1 (stereo not given)
O=C(CSc1nnc(-c2ccc(Cl)cc2Cl)n1C1CCCCC1)N1CCCC1
Cc1ccc(Nc2cc(C)nc3c(C)cccc23)cc1
COc1cc(OC)c(C2N(C)c3ccccc3N2C)cc1OC
O=[N+]([O-])c1cccc(-c2nnc(C3CC3)o2)c1
O=C(NCCN1CCOCC1)c1cc2sccc2n1Cc1ccc(F)cc1
CN(C)CCCNc1c2ccccc2nc2ccccc12
COc1ccccc1Nc1nc(NCC2CCCO2)c2ccccc2n1 (stereo not given)
CC12CCC(C/C1=N/OC(=O)c1cccc([N+](=O)[O-])c1)C2(C)C (stereo not given)
CCN(CC)CCN(C(=O)c1ccccc1OC)c1nc2ccc(F)cc2s1
CCOc1ccccc1N(C(=O)c1snc(C(N)=O)c1N)C(C(=O)NCc1ccccc1)c1ccc(O)cc1 (stereo not given)
Cc1cc([N+](=O)[O-])ccc1NCc1ccccc1
Cn1c(-c2ccc(F)cc2)cnc1NCc1ccc(F)cc1F
Nc1cc(N2CCCCC2)c([N+](=O)[O-])cc1Cl
CN(C)C(CNC(=O)c1cccc(C(F)(F)F)c1)c1ccco1 (stereo not given)
COc1ccc(CN2CCN(C(=O)c3ccc(F)cc3)CC2)c(OC)c1
COCCn1c(SCc2ccccc2F)nc2ccccc2c1=O
COc1ccccc1C(=O)Nc1ccc2c(c1)CCCN2C(=O)c1cccs1
CCCCn1c(NCc2ccc(N(C)C)cc2)nc2ccccc21
COc1ccc([N+](=O)[O-])cc1NCc1ccco1
Cc1cc(C)c2nc(C)cc(N/N=C/c3ccc(O)cc3)c2c1
Cc1nn(C(=O)CNS(=O)(=O)c2ccccc2)c(C)c1Sc1ccc(Cl)cc1
Cc1n[nH]c(C)c1CCCCOc1ccccc1F
COC(=O)C1=C(C)N(Cc2ccccc2)C(=S)N[C@H]1c1ccccc1
CC1(c2ccccc2)CC(C)(C)N(C(=O)C2CCCO2)c2ccccc21 (stereo not given)
CC(OC(=O)CNC(=O)c1ccccc1F)C(=O)Nc1nc(-c2ccccc2)cs1 (stereo not given)
CC(OCC(O)CN(C)CCOc1ccccc1)c1ccc(Cl)cc1 (stereo not given)
Cc1cc(-c2sccc2C)nc(-n2cccc2)n1
